# According to ChEMBL document CHEMBL3988442, “University of Dundee, Small-Polar-MMV Screening Library” (2021):
# The campaign covered roughly 48,000 compounds. About 13,000 (27%) showed an effect of 50% or more. Some of the results follow.
# Tested on: Wolbachia pipientis
# Assay: Anti-Wolbachia Cell-Based Screen
# Format: functional
# Design: scale not given: in the data most compounds retested in dose-response had high values
# Conditions: 5 µM
row,SMILES,Percent Effect [%]
1,O=C(COc1ccc2c(c1)CCCC2=O)NCc1ccco1,5.581
2,CC1CCN(C)c2ccccc2N1C(=O)c1ccc(=O)n(C)n1 (stereo not given),-12.65
3,CN(C)C1COC2(CCN(C(=O)c3cccc(Cl)c3)CC2)C1.O=C(O)C(F)(F)F (stereo not given),-2.157
4,CC(=O)N1CC[C@H]2CC(=O)N(C3CC3)CC[C@H]2C1,-2.772
5,CN(CC(=O)N1CCCC1)Cc1nc2c(cnn2C)c(=O)[nH]1,28.73
6,CC(C)OCc1ncn2c1CN(CC1CC1)CCC2.O=C(O)C(F)(F)F,10.37
7,OCCC1CN(c2nc(-c3cccnc3)nc3c2CCNCC3)CCO1 (stereo not given),-11.64
8,CCN1CC(NC(=O)Nc2nc(C)n(C(C)C)n2)CC1=O (stereo not given),-13.6
9,CC(=O)N1CCN(C(=O)c2sccc2Br)CC1,-5.711
10,Cc1ccccc1C(=O)N1CCOCC1CN(C)C.O=CO (stereo not given),-21.7
11,CC(C)(C)c1nnc(CN2CCC(c3cc4ccccc4[nH]3)CC2)o1,4.334
12,Cc1cc(C(F)(F)F)nc(N2CCN(Cc3nccn3C)CC2)n1,-22.48
13,NC1(CNC(=O)c2cc3ccccc3[nH]2)CCCC1,106.9
14,Cc1nc2oc(C(=O)N3CCOCC3)c(N)c2c2c1CCCC2,117.9
15,Cc1ccccc1C(=O)Nc1ccc(OC2CCN(C)CC2)cc1,-1.73
16,Cc1cnc(N2CC[C@@H]3O[C@@H](COCc4ccccn4)CC[C@@H]32)nc1.O=C(O)C(F)(F)F.O=C(O)C(F)(F)F,7.451
17,Clc1ccc(CN(CCN2CCOCC2)Cc2cccnc2)c(Cl)c1,143.8
18,COc1cc(N2CCCn3cnc(COC(C)C)c3C2)ncn1.O=CO,-4.807
19,CCc1cc(CNC(=O)NCc2ccc(N3CCCCC3)cc2)on1,-23.7
20,Cn1cccc1C(=O)N1CCCn2nc(CCC(=O)NC3CC3)cc2C1,139.6
21,COc1ncnc2c1CCN(c1cccc(F)c1)CC2,16.21
22,Cc1cnn(CC2CCCN2C(=O)c2cc3ccccc3c(=O)[nH]2)c1 (stereo not given),122.8
23,Cl.Cl.Clc1cccc(C[C@@H]2NCCC[C@@H]2Nc2cccc(Cl)c2)c1,33.15
24,CC(C)C(=O)N1CCN(C(=O)c2cc(Cl)no2)[C@H]2CS(=O)(=O)C[C@H]21,-5.437

row,SMILES,Percent Effect [%]
1,Cc1ccc(-c2nc(CNC3CCc4ncnn4C3)no2)cc1 (stereo not given),118.2
2,Nc1cc(CCCNC(=O)NC2CC2)nn1-c1ccccc1,-28.53
3,Cc1ccc(CN2CC[C@@H](O)[C@@H]2Cc2ccccc2)o1.O=C(O)C(F)(F)F,1.325
4,CC(NC(=O)Cc1ccccc1F)C(=O)N1CCS(=O)(=O)CC1 (stereo not given),-3.92
5,CCC(=O)N1CCc2onc(CNS(C)(=O)=O)c2C1,86.89
6,Cn1ccnc1CN1CCCC1c1noc(C2CC2)n1 (stereo not given),3.243
7,Cc1noc(C(C)C)c1C(=O)NS(=O)(=O)c1cccnc1,-12.13
8,O=C(O)c1ccc(S(=O)(=O)Nc2ccc(Cl)c(F)c2)c(F)c1,4.995
9,Cc1c(C(=O)O)oc2ccc(I)cc12,125.9
10,CSCCCNC(=O)c1coc(Cn2cnc3ccccc32)n1,7.588
11,Cc1ccn2ncc(C(=O)N3CCCC(n4nc(C)nc4C)C3)c2n1 (stereo not given),0.3182
12,Cc1nc2cc(F)cc(C(=O)N3CCN(CC(C)O)CC3)c2nc1C (stereo not given),-10.08
13,CCN(Cc1csc(C)n1)c1cccc(CO)c1,19.84
14,CC1=CC(C)(C)N(CN2C(=O)c3ccccc3C2=O)c2ccc(C)cc21,-18.46
15,N#Cc1cccnc1N1CCC2(CCCN(C3CCOCC3)C2=O)C1 (stereo not given),-10.29
16,CCc1cc(NCC(N)=O)nc(N2CCCCC2)n1,3.256
17,CC[C@@H]1N(Cc2ccc(F)cc2)CCC[C@]12CCC(=O)N2CCOC.O=C(O)C(F)(F)F,105
18,Cc1cccc(-c2nc(CN3CCc4cnc(C)nc4C3)no2)c1,0.7919
19,CC(C)(C)NC(=O)CNC(=O)c1cccnc1Oc1cccnc1,-29.24
20,CC(c1nc(C2CC2)no1)N1CCN(Cc2ccccc2F)CC1 (stereo not given),3.653
21,Cn1ccnc1CN1CCC(F)(F)C2(CCN(c3cccnc3)C2)C1.O=C(O)C(F)(F)F.O=C(O)C(F)(F)F (stereo not given),75.41
22,O=C(C1CC1)N(CCc1ccccc1)C1CCOC1 (stereo not given),-3.562
23,Fc1cccc(N2CCCC3(CN(Cc4cccnc4)CCO3)C2)c1.O=C(O)C(F)(F)F.O=C(O)C(F)(F)F.O=C(O)C(F)(F)F (stereo not given),2.254
24,COC(=O)N1CCCC(C(=O)NCCc2c[nH]c3cc(C)ccc23)C1 (stereo not given),127.8

row,SMILES,Percent Effect [%]
1,COCc1noc(-c2ccc(N3CCCCC3CO)nc2)n1 (stereo not given),-1.816
2,CNC(=O)CCc1cc(C2CCN(c3cnccn3)CC2)nc(C)n1,127.7
3,Cc1cc(C)nc(N2CCC(OCCN3CCCCC3)C2)n1 (stereo not given),5.961
4,Cc1nc(N)ncc1C(=O)N1CCCC(CCc2ccccc2F)C1 (stereo not given),102.1
5,NC(=O)CCC1CCCN(c2ccnc3cc(F)ccc23)C1 (stereo not given),94.8
6,CCN1CCC(CNCc2cc(C)ccc2OC)C1 (stereo not given),23.09
7,COCCN1CCC(NCc2c(C)nn(C)c2N(C)C)CC1,-18.36
8,Fc1ccc2c(c1)nc1n2[C@@H](CNCc2nccs2)COC1,-7.093
9,Cn1nc(COCC2CC2)c2c1CN(C(=O)c1ccno1)CC2.O=C(O)C(F)(F)F,-4.068
10,O=C(O)C(F)(F)F.O=C(O)C(F)(F)F.O=C(O)C(F)(F)F.c1cnn(C[C@@H]2C[C@@H]3CN(CC4CC4)CC[C@@H]3N2c2nccs2)c1,119.3
11,CC(C)c1noc(CN2CCN(C(=O)c3ccc(F)cc3)CC2)n1,109.7
12,COc1ccccc1CC(C)(C)NC(=O)CNS(C)(=O)=O,-9.621
13,Cc1ncc(C(=O)N2CC[C@@]3(O)CCN(C4CCCCC4)C[C@H]3C2)cn1,8.568
14,Cc1nc(C)c(CN2CCC(N(C)Cc3noc(C4CC4)n3)C2)s1 (stereo not given),84.99
15,O=C1COc2c(cccc2C(=O)N2CCCC2Cn2cccn2)N1 (stereo not given),-10.2
16,CCC(=O)NCC(CC)Oc1cccc(F)c1 (stereo not given),-9.029
17,CN(CC1CCOC1)S(=O)(=O)c1cccc(C(=O)N2CCOCC2)c1 (stereo not given),110.2
18,CN(C)CCOCC1CN(Cc2ccc(F)cc2)Cc2nnn(C)c21.O=C(O)C(F)(F)F.O=C(O)C(F)(F)F (stereo not given),94.54
19,CCc1nc(CCn2ccnc2-c2nccn2C)no1,-9.052
20,CC(CNC(=O)NCc1ccco1)CC1(C)OCCO1 (stereo not given),3.835
21,O=C(O)CCc1cc2n(n1)CCN(Cc1ccc3[nH]ccc3c1)C2,-14.18
22,NC(=O)c1cc(C2CCCN(CCOCC(F)(F)F)C2)n[nH]1 (stereo not given),-1.839
